Drawing on PubChem BioAssay (NCATS), this text covers Potency for 14 molecules.

Structures are written as SMILES. Inconclusive results are not listed. Calls of active or inactive are those of the source. Calls follow the shape of the full dose curve; tested in HEK293 reporter line.

Test [1] can be described thus: qHTS for Inhibitors of the Functional Ribonucleoprotein Complex (vRNP) of Lassa (LASV) Arenavirus: LASV Primary Screen - GLuc reporter signal (AID 1347082). Also: nearly all actives have a fitted effect of over 60% in size. The following applies: LASV minigenome vRNP, Gaussia luciferase reporter; series mostly up to 57.5 µM.
Test [2] can be described thus: qHTS for Inhibitors of the Functional Ribonucleoprotein Complex (vRNP) of Lassa (LASV) Arenavirus: Viability assay - alamar blue signal for LASV Primary Screen (AID 1347083). Also: nearly all actives have a fitted effect of over 80% in size. Also: potency is read from the fitted curve at half-maximal effect. The following applies: cell viability, alamar blue fluorescence (LASV minigenome counter-screen); series mostly up to 57.5 µM.
Test [3] in a line: qHTS for Inhibitors of the Functional Ribonucleoprotein Complex (vRNP) of Lymphocytic Choriomeningitis Arenaviruses (LCMV): Viability assay - alamar blue signal for LCMV Primary Screen (AID 1347085). Also: nearly all actives have a fitted effect of over 80% in size. To be noted: alamar blue viability counter-screen, LCMV vRNP screen cells; series mostly up to 57.5 µM.

As for `O=C(NC(Cc1cc(=O)[nH]c2ccccc12)C(=O)O)c1ccc(Cl)cc1` (stereo not given), the Potency result in test [1], in test [2] and in test [3] was “inactive” each time.

Regarding `CC(C)(C)NCC(O)COc1ccc(NC(=O)NC2CCCCC2)cc1` (stereo not given), the Potency result in test [1], in test [2] and in test [3] was “inactive” each time.

Turning to `C=CCN1C[C@H](C(=O)N(CCCN(C)C)C(=O)NCC)C[C@@H]2c3cccc4[nH]cc(c34)C[C@H]21`, the Potency result in test [1], in test [2] and in test [3] was “inactive” in each case.

Consider `S=c1nc[nH]c2nc[nH]c12`, for which the Potency result in test [1] was “inactive”. In addition, the Potency in test [2] was 6.11 µM (active).

For `COc1cc(C(=O)NS(=O)(=O)c2ccccc2C)ccc1Cc1cn(C)c2ccc(NC(=O)OC3CCCC3)cc12`, the Potency result in test [1] and in test [2] was “inactive” throughout.

For `O=C(CCCl)NCCc1ccccc1`, the Potency result in test [1], in test [2] and in test [3] was “inactive” throughout.

Consider `NC(N)=NS(=O)(=O)c1ccc(N)cc1`, for which the Potency entry in test [1], in test [2] and in test [3] was “inactive” throughout.

On to `NC1CCN(c2cccc(Cl)n2)CC1`, for which the Potency entry in test [1], in test [2] and in test [3] was “inactive” throughout.

Regarding `CC(=O)N[C@@H](CCC(=O)O)C(=O)O`, the Potency result in test [1], in test [2] and in test [3] was “inactive” in each case.

For `Cc1cc(=O)[nH]c(=S)[nH]1`, the Potency entry in test [1], in test [2] and in test [3] was “inactive” each time.

`CO/N=C(/C(=O)N[C@@H]1C(=O)N2C(C(=O)OCOC(=O)C(C)(C)C)=C(C)CS[C@H]12)c1csc(N)n1`: the Potency result in test [1], in test [2] and in test [3] was “inactive” throughout.

With `O=C1O[C@H](CO)[C@@H](O)[C@H](O)[C@H]1O`, the Potency entry in test [1], in test [2] and in test [3] was “inactive” throughout.

For the molecule `O=C(NCCO[N+](=O)[O-])c1cccnc1`, the Potency result in test [1], in test [2] and in test [3] was “inactive” each time.

For `CCCOc1ccc2c(c1)CC[C@@H]1[C@@H]2CC[C@]2(C)C(OC)CC[C@@H]12` (stereo not given in full), the Potency result in test [1], in test [2] and in test [3] was “inactive” in each case.
